Screening data as filed in PubChem BioAssay.
The list is not random: actives were taken first. Their share in the collection is about 0.37%.
HRas wt GTP = human HRas wildtype GTP binding, change in either direction. P01112. GST-Ras wt beads, Bodipy-FL-GTP binding, flow cytometry; actives lie on both sides. GTP binding activity, % at 10 µM. 190,000 tested, 0.14% active. AID 759;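 active = GTP binding activity at least 20% away from the 100% baseline, either lowered as inhibitor or raised as activator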;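 also: 0% = unlabeled GTP competition control and 100% = no-compound control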
Target sequence (P01112 whole entry, looked up): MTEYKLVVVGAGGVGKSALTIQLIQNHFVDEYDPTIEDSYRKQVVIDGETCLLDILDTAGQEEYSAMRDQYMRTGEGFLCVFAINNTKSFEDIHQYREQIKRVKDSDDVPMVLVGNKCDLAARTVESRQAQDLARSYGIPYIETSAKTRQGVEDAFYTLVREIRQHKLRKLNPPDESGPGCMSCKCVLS
Rac1 act GTP bind = modulators of GTP binding to human Rac1 activated mutant; GST-Rac1 activated beads, fluorescent GTP binding, flow cytometry; actives lie on both sides; 100% means binding = to untreated wells; percent activity (GTP binding), % at 10 µM; 190,000 tested, 0.11% active; AID 764; P63000;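 active = GTP binding at least 20 percentage points away from the 100% baseline, in either direction, so actives lie on both sides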
Cdc42 wt = modulators (inhibitors or activators) of GTP binding to human Cdc42 wildtype | GST-Cdc42 beads, Bodipy-GTP binding, flow cytometry; actives lie on both sides | P60953 | AID 761 | 190,000 tested, 0.2% active | percent activity (GTP binding), % at 10 µM;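 active = percent activity GTP binding at least 20 points away from the 100% baseline, either down as inhibitor or up as activator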;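 also: median bead fluorescence of bound Bodipy-FL-GTP at 100 nM; 0% = excess unlabeled GTP control and 100% = no compound control; below 100% means less GTP binding so inhibitor and above means activator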
Target sequence (P60953 whole entry, looked up): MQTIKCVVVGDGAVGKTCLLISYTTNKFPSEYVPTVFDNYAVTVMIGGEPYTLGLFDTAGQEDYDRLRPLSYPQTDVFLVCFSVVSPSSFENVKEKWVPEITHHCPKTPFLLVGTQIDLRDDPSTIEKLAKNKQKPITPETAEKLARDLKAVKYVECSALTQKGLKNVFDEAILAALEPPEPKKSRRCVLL
Rac1 wt modul = human Rac1 wildtype GTP binding, inhibitors and activators. P63000. GST-Rac1 beads, fluorescent GTP binding, flow cytometry; actives lie on both sides; 0 = cold GTP competed, 100 = untreated. GTP binding activity (% of control), % at 10 µM. 190,000 tested, 0.27% active. AID 757;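 active = GTP binding activity at least 20 points away from the 100% control level, either lower or higher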
Rab2A wt mod = changes GTP binding to wildtype dog Rab2A, up or down; P61105; GST-Rab2 wt beads, Bodipy-GTP binding, flow cytometry; GTP binding activity, % at 10 µM; 190,000 tested, 0.19% active; AID 760;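 active = GTP binding activity at least 20 points away from 100%, either lowered or raised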;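 also: 0% = beads with excess unlabeled GTP and 100% = no-compound control corrected for plate trend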
Rab7 wt GTP bind = alters GTP binding to wildtype dog Rab7. GTP binding activity (percent of control), % at 10 µM. GST-Rab7 beads, fluorescent GTP binding, flow cytometry; actives lie on both sides; untreated = 100%, excess cold GTP = 0%. AID 758. 190,000 tested, 0.055% active;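 active = fluorescent GTP binding to Rab7 beads changed by at least 20 points from the 100% baseline, either direction, mostly lower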;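 also: median green fluorescence of bound Bodipy-FL-GTP per Rab7 bead population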
Active calls of the source: *; [ ] = dose if it differs, or a comment.

SMILES	HRas wt GTP	Rac1 act GTP bind	Cdc42 wt	Rac1 wt modul	Rab2A wt mod	Rab7 wt GTP bind
C(#Cc1ccccc1)C[N+]1(CC#Cc2ccccc2)CCCC1	103	98	103	103	102	104
O=C(/C=C/c1ccccc1)NC(NC(=S)Nc1cccc(O)c1)C(Cl)(Cl)Cl (stereo unspecified)	98	96	101	100	95	98
Cn1c(NCc2ccccc2)nc2c1c(=O)n(Cc1ccc(Br)cc1)c(=O)n2C	100	98	98	100	103	102
COc1cc(NC(=O)c2cccs2)c(OC)cc1NC(=O)CCC(=O)Nc1ccc2ncccc2c1	72*	87	71*	74*	71*	90
CCSc1nc2nc(C)cc(C)n2n1	99	98	97	100	99	98
O=C(N/N=C/c1ccc([N+](=O)[O-])o1)c1cn(-c2ccccc2)nc1-c1ccc(Cl)cc1	81	86	81	79*	82	98
CCOc1ccc(C2C(C(=O)O)CCC(=O)N2C2CCCCC2)cc1 (stereo unspecified)	72*	73*	72*	71*	73*	74*
O=C(CN1C(=O)S/C(=C/c2cccnc2)C1=O)N1CCOCC1	78*	91	83	94	70*	88
Cc1ccc(CNC(=S)Nc2cc(C(=O)O)ccc2C)cc1	100	95	96	98	99	105
O=S1(=O)N=C(N=Nc2c(O)[nH]c3ccccc23)c2ccccc21	87	87	80	77*	82	96
COc1ccc(C(=O)Nc2cc(Cl)ccc2C(=O)O)cc1	83	77*	78*	81	83	85
COCCOC(=O)C(C#N)c1nc2ccccc2nc1N1CCCC1 (stereo unspecified)	98	95	98	97	98	98
CCOC(=O)Cc1csc(NC(=O)/C=C/c2cccc(Br)c2)n1	92	95	93	96	95	101
O=C(Cn1nnc2ccccc2c1=O)N1CCOCC1	96	96	98	100	97	97
COc1ccc(-n2c(NC(=O)c3ccc(Br)o3)c(C#N)c3nc4ccccc4nc32)cc1	81	79*	77*	79*	79*	85
NS(=O)(=O)c1ccc(Nc2nc(-c3ccc(F)cc3)cs2)cc1	97	96	102	96	95	100
CCC(C)NC(=O)CSc1c2c(nc3ccccc13)CCCC2 (stereo unspecified)	94	96	98	98	98	95
Cn1c(SCC(=O)c2ccccc2)nnc1-c1ccco1	97	99	97	99	98	94
O=C(NC1CCCC1)C1C2C=CC(C2)C1C(=O)N1CCOCC1 (stereo unspecified)	98	98	101	98	99	103
O=C1C(=O)c2ccc(-c3ccccc3)cc2-c2ccccc21	100	99	97	107	99	101
CCOC(=O)N1CCN(C(=O)CC(=O)Nc2ccc3nc4n(c(=O)c3c2)CCCCC4)CC1	96	95	95	95	95	93
Cn1c(NC(=O)c2ccccc2)c(-c2cccs2)c(=O)c2ccccc21	101	97	99	105	100	101
COC(=O)C1C(=O)C2=C(CC1C)NC(=O)CC2c1ccc(O)c(OC)c1 (stereo unspecified)	103	98	103	107	100	103
Nc1ccc(-c2cn3cccnc3n2)cc1	78*	86	79*	72*	78*	90
Cc1noc(C)c1COc1cccc(C(=O)NCc2ccccc2Cl)c1	52*	74*	71*	72*	69*	67*
SMILES	HRas wt GTP	Rac1 act GTP bind	Cdc42 wt	Rac1 wt modul	Rab2A wt mod	Rab7 wt GTP bind
Cc1nc2ncccn2c1-c1csc(Nc2ccccc2)n1	59*	80	67*	60*	62*	83
COc1ccc(-c2cc(C#N)nc(N3CCNCC3)n2)cc1	125*[activator]	131*[activator]	131*[activator]	131*[activator]	127*[activator]	113
O=C(NNc1nc2c(F)cccc2s1)c1cc(=O)c2ccccc2o1	86	76*	81	84	83	100
Cc1ccccc1OCCn1cc(C(=S)N2CCN(C)CC2)c2ccccc21	104	100	102	107	104	105
CC1(C)C([N+](=O)[O-])C(c2ccccc2O)NC(c2ccccc2O)C1[N+](=O)[O-] (stereo unspecified)	95	94	95	97	92	93
O=C(N/N=C/c1ccc2nccnc2c1)c1cccc([N+](=O)[O-])c1	88	89	82	77*	86	97
O=C(Nc1ccc(S(=O)(=O)N2CCCc3ccccc32)cc1)C1CCCO1 (stereo unspecified)	110	102	117	120*[activator]	111	103
N#Cc1c(-c2cccc(Br)c2)cc(-c2ccco2)[nH]c1=O	83	76*	79*	75*	81	86
COc1ccc(Cn2c(N)c(C#N)c3nc4ccccc4nc32)cc1	96	97	99	99	97	99
CC(C)(C)NC(=O)CCN(/N=C/c1ccc([N+](=O)[O-])o1)C1=NS(=O)(=O)c2ccccc21	42*	59*	56*	50*	45*	72*
O=C1NC(=Nc2ccc(O)cc2)S/C1=C/c1ccco1	93	93	95	95	93	94
Cc1ccc(C)c(N2CCN(C(=O)c3ccc(CS(=O)(=O)c4ccccc4C)o3)CC2)c1	89	83	89	87	87	93
CCOc1ccc(C2=Nn3c(nnc3-c3ccco3)SC2)cc1	77*	84	77*	82	76*	89
O=C1OCc2cc(-n3cccc3)ccc21	98	101	103	103	102	98
Cc1ccc(NC(=S)NNC(=O)c2cn(C)nc2C)cc1	113	108	118	134*[activator]	114	107
Cn1cccc1/C=C1\SC(=S)N(NC(=O)c2ccccc2Cl)C1=O	89	89	88	78*	83	90
COCCN(C(=S)Nc1ccc(OC)cc1)C1CCN(C(C)C)CC1	101	99	101	104	102	102
CCOC(=O)c1c(NC(=O)Cn2nc(C(=O)O)c3ccccc3c2=O)sc(CC)c1C	94	96	94	95	96	95
COc1cc2[nH]c(=S)nc(NCCc3ccc(C)cc3)c2cc1OC	54*	65*	45*	49*	49*	69*
CCn1cc(C(=O)OCC(=O)c2cc(C)n(-c3ccc(OC(F)F)cc3)c2C)c(=O)c2ccc(C)nc21	85	78*	79*	74*	76*	92
